# Compounds with a hit are over-represented: about 3% of the library has one in this group of screens.
# SENP8 block-1: human SENP8 protease inhibitors, primary screen, biochemical, fluorescence, Nedd8 protein substrate, uHTS; Sentrin-specific protease 8 (Homo sapiens), Q96LD8; recombinant SENP8; inhibition, % at 20 µM; 360,000 tested, 0.64% active; in the data active = inhibition mostly above about 40%, no sharp cut-off; inactive = mostly below about 27%
# PPC-1+TRAIL kill: compounds killing PPC-1 cancer cells with TRAIL present, primary screen, TRAIL potentiator project, ATPLite luminescence, uHTS. PPC-1 cells + TRAIL, ATPLite viability luminescence. 220,000 tested, 0.41% active. cell killing (% activity), % at 4 µM or 5 µM;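 active = cell killing above 50% in the first pass at 4 µM, then a duplicate retest at 5 µM averaging 50% or more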;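 note: plate controls were cells with TRAIL plus DMSO for no effect and medium-only wells lacking cells for full effect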
# C8 TRAIL sens: viability loss with TRAIL in NB7+C8 cells, primary screen, TRAIL sensitizer project, cell-based, ATPlite luminescence. inhibition (viability loss, TRAIL sensitization), % at 10 µM. 360,000 tested, 1% active. AID 624354, 2012;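 active = compounds causing at least 50% loss of cell viability in the single-dose screen, relative to plate controls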
# SENP7 inh: SENP7 protease inhibitors, primary screen, biochemical, luminescence, uHTS; AID 434973, 2010; Sentrin-specific protease 7 (Homo sapiens), Q9BQF6; recombinant SENP7, Z-RLRGG-aminoluciferin luminescence, 40 min; 330,000 tested, 1.5% active; inhibition, % at 5 µM;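 active = inhibition above about 50% at the single test dose, limit read from the data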;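 note: plate controls were DMSO with enzyme for no effect and no enzyme buffer wells for full effect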
# SENP6 block: SENP6 protease inhibitors, primary screen, biochemical, luminescence, uHTS; Recombinant SENP6 catalytic domain, aminoluciferin luminescence; inhibition, % at 10 µM; 330,000 tested, 1.8% active;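 active = inhibition above about 50% at the single tested dose, limit read from the data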;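 note: plate controls were DMSO wells with enzyme for no effect and DMSO wells lacking enzyme for full effect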
# Target sequence (Q9GZR1 628-1112 limits assumed): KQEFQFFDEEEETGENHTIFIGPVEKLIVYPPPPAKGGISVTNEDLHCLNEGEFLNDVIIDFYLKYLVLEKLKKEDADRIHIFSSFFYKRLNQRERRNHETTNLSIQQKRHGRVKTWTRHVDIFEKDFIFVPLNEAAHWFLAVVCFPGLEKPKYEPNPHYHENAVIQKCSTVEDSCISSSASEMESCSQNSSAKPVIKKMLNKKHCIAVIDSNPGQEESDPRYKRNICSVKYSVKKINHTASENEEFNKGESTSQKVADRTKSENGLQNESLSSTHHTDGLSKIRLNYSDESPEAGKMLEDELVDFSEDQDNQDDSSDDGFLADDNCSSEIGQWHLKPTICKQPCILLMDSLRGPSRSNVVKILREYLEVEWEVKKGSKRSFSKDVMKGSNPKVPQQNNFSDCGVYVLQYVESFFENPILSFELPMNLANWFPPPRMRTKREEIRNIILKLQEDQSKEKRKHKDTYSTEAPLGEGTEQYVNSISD
# SENP8 block-2: SENP8 protease inhibitors, primary screen, biochemical, luminescence. Sentrin-specific protease 8 (Homo sapiens), Q96LD8. inhibition, % at 10 µM. purified SENP8, Z-RLRGG-aminoluciferin cleavage. 330,000 tested, 1.2% active; in the data active = inhibition above about 50%
# PPC-1 tox: cytotoxicity in PPC-1 cells, confirmation, cytotoxicity control for TRAIL apoptosis potentiator project, cell-based, ATP content luminescence | shares compounds with PPC-1+TRAIL kill | PPC-1 viability, ATPlite luminescence, overnight | cytotoxicity, % at 5 µM | 1,200 tested, 50% active | AID 1447, 2008;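 active = reconfirmed compounds whose average cytotoxicity reaches 50% or more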;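 note: 0% = DMSO-treated cells and 100% = wells holding medium but no cells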
# * hit, by the source's call; i = inactive; · = no result given.
SMILES,SENP8 block-1,PPC-1+TRAIL kill,C8 TRAIL sens,SENP7 inh,SENP6 block,SENP8 block-2,others
CCc1ccc2nc(N(CCCN(C)C)C(=O)c3ccc(C(=O)c4ccccc4)cc3)sc2c1,14,·,62*,4,-23,2,
CCOc1ccc(NC(=O)Nc2cccc(C(=O)O)c2)cc1,-5,73*,83*,99*,99*,97*,PPC-1 tox=65*
O=C(c1nc2nc(-c3ccccc3)cc(C(F)(F)F)n2n1)N1CCCCC1,-72,-2,0,5,-19,8,PPC-1 tox=-10
COc1ccc(/C=N/Nc2nc3ccccc3s2)cc1O,-248,40,44,·,·,·,PPC-1 tox=40
CCN1CCN(S(=O)(=O)c2cc3c(cc2Cl)NC(=O)CO3)CC1,10,·,0,14,-8,-7,
Cc1nnc(N/N=C/c2ccccc2C(F)(F)F)n1N,12,·,-20,0,16,4,
CCOc1ccc(-c2cc(C(=O)N3CCN(c4ccccn4)CC3)c3ccccc3n2)cc1,-280,81*,89*,3,-1,-2,PPC-1 tox=82*
O=C(NC1CCCCC1)C(c1ccccc1)N(Cc1ccc2c(c1)OCO2)C(=O)c1cnsn1 (stereo unspecified),-30,1,15,-5,-20,-11,PPC-1 tox=8
COc1ccc(NC(=O)Nc2nc(C(N)CC(C)C)cs2)cc1 (stereo unspecified),11,·,7,·,·,·,
CS(=O)c1nc(-c2ccc(Br)cc2)cc(-c2ccccc2)c1C#N (stereo unspecified),-23,71*,81*,-12,-38,-7,PPC-1 tox=73*
COc1cc(C(=O)N/N=C(\c2ccccc2)c2ccccn2)cc(OC)c1OC,11,26,31,9,6,3,PPC-1 tox=29
O=[N+]([O-])c1ccccc1C=NNc1ccccc1,36,·,-5,·,·,·,
CCN1C[C@@H]2[C@@H]3C(=O)N(C)C(=O)[C@@H]3[C@](Cc3ccccc3)(C(=O)OC)N2C1=NC1CCCCC1,16,·,-20,-2,·,·,
CC1CC1C(=O)Nc1nc2ccc(Cl)cc2s1 (stereo unspecified),16,·,15,-2,1,-3,
CCOc1ccc2[nH]c(S(=O)(=O)CC)nc2c1Cl,9,7,-6,0,-8,-7,PPC-1 tox=22
CN(C(=O)COC(=O)c1cnc(Cl)c(Cl)c1)C1CCCCC1,4,·,69*,6,-16,-9,
N#Cc1nc(-c2ccco2)oc1N1CCC(C(N)=O)CC1,-420,-4,-6,0,-21,3,PPC-1 tox=-2
Cc1cc(C)n2[nH]c(=O)c(N=Nc3cccc(C(F)(F)F)c3)c2n1,53*,9,9,-5,-14,-9,
CC1CCN(c2nc3ccc(C(=O)O)cc3s2)CC1,21,15,17,96*,97*,97*,
CCN1CCN(S(=O)(=O)c2ccc(Cl)c(C(=O)N(C)Cc3ccco3)c2)CC1,4,·,3,2,0,9,
O=C(Nc1ccc(Cl)cc1)Nc1ccccc1CC[N+](=O)[O-],9,19,3,-7,-2,-9,
C[C@@H]1CC2=C(C(=O)OC(C)(C)O2)[C@H](c2ccc(Cl)cc2)O1,10,·,-9,·,·,·,
Cc1ccc(C(=O)Nc2cnc3ccccc3c2)cc1,2,70*,78*,98*,97*,94*,PPC-1 tox=67*
O=C(NCc1ccc(Cl)c(Cl)c1)c1cc(C2CCCCN2C(=O)OCCF)on1 (stereo unspecified),14,·,1,·,·,·,
O=C(COC(=O)c1ccncc1)Nc1cccc(Cl)c1,-82,4,5,0,11,2,
SMILES,SENP8 block-1,PPC-1+TRAIL kill,C8 TRAIL sens,SENP7 inh,SENP6 block,SENP8 block-2,others
O=C1NC(c2ccc(Cl)cc2)Nc2ccccc21 (stereo unspecified),-186,10,25,6,-6,-3,
CC(C)(C)c1ccc(C(=O)/C=C2\NC(=O)CS2)cc1,8,56*,85*,36,39,35,PPC-1 tox=57*
COc1ccc(NC(=O)/C(C#N)=C\c2ccc(N3CCOCC3)o2)cc1,45*,55*,65*,16,-1,4,PPC-1 tox=58*
Cc1onc(-c2ccccc2Cl)c1C(=O)O/N=C(\N)c1cccc([N+](=O)[O-])c1,14,·,88*,·,·,·,
O=C(c1ccc([N+](=O)[O-])cc1[N+](=O)[O-])N1CCc2ccccc21,18,·,1,4,3,6,
CCN(CC)CCNC(=O)c1ccc2c(c1NCCO)C(=O)c1ccccc1C2=O,88*,33,95*,37,37,24,PPC-1 tox=27
O=c1cc(-c2ccccc2)oc2ccc3ccccc3c12,7,·,88*,·,·,·,
Cc1ccc(S(=O)(=O)Nc2cccc(-n3cnnn3)c2)cc1C,11,·,1,0,18,17,
Cc1ccc(C(=O)Nc2ccncc2)c(C)c1,7,·,2,1,0,4,
COc1ccccc1CCNC(=O)c1cccc(NC(=O)CC2SC(N3CCCCC3)=NC2=O)c1 (stereo unspecified),6,·,2,·,·,·,
COc1ccc2nc(NNC(=O)c3cc(=O)c4ccccc4o3)sc2c1,-47,16,48*,-2,47,22,
C[C@H](CO)N1C[C@H](C)[C@H](CN(C)C(=O)N[C@H](C)c2ccccc2)OCc2ccccc2-c2c(n(C)c3ccccc23)C1=O,1,·,3,·,·,·,
O=C(CCl)Nc1cc(SCC(O)CO)cc([N+](=O)[O-])c1 (stereo unspecified),-2,48,2,·,·,·,PPC-1 tox=50*
O=C(c1ccc(-c2ccccc2Cl)o1)N1CCC1,18,·,12,-3,5,-5,
COc1ccc(-c2cc3ncc(-c4ccccc4)c(N)n3n2)cc1,-142,41,62*,·,·,·,PPC-1 tox=52*
CCNC(=O)OCCC12CC3CC(CC(C3)C1)C2,26,21,0,·,·,·,
Cc1nnc(SCC(=O)Nc2ccc(-c3nc4ccccc4s3)cc2)s1,-412,22,67*,·,·,·,
CC(C)(C)c1ccc(-c2nnc(N)s2)cc1,-16,47,71*,-18,-4,-12,PPC-1 tox=48
COc1cccc2sc(N(CCCN(C)C)C(=O)COc3ccc(Cl)cc3)nc12,25,31,1,-2,0,-5,

# Screening results: PubChem, Sanford-Burnham Center for Chemical Genomics
